Compound activity (PubChem BioAssay)
Gal4-VP16 FLuc: VP16 counterscreen qHTS for inhibitors of ROR gamma transcriptional activity; Drosophila S2 Gal4-VP16 UAS-luciferase, luminescence, 20 h; 310,000 tested, 3.5% active; AID 2546, 2010; Potency, µM (top dose mostly 53.6 µM), without a hit: top-dose activity, negative = inhibition, actives largely listed as inhibitors;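 note: Gal4-VP16 expression switched on by copper sulfate through the metallothionein promoter; potency is the fitted concentration of half-maximal effect; nearly all actives have a fitted effect of over 50% in size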
Six1-Eya2 blk: qHTS Assay for Inhibitors of the Six1/Eya2 Interaction. Homeobox protein SIX1 (Homo sapiens) + Protein phosphatase EYA2 (Homo sapiens), …. AlphaScreen GST-Six1/His-Eya2 binding, biochemical; hits give low values. activity change, % (no concentration beside the values). 360,000 tested, 0.56% active; in the data active = activity change below about -65%; inconclusive = mostly about -30% to -63%
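Six1/Eya2 binding was read as AlphaScreen signal after compounds were pinned into GST-Six1 plus His-tagged Eya2 (5X stock 250/500 nM) in pH 8.0 Tris/NaCl/TCEP buffer, beads added, then incubated 1 h, 37 C, dark.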
PKM2 act: qHTS Assay for Activators of Human Muscle isoform 2 Pyruvate Kinase | Pyruvate kinase PKM (Homo sapiens), P14618 | purified PKM2, Kinase-Glo ATP luminescence, activation; response scale: 0% is enzyme alone, no compound | Potency, µM (series often up to 57.5 µM), for inactives: top-dose activation, hits mostly activators | 260,000 tested, 0.34% active | AID 1631, 2009; note: potency is the fitted concentration of half-maximal effect; nearly all actives have a fitted effect of over 55% in size
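ATP formation by purified human PK-M2, quantified via coupled luciferase luminescence after 1 h at room temperature with 0.1 mM ADP and 0.5 mM PEP final.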
CtBP-E1A blk: qHTS Assay for Inhibitors of the CtBP/E1A Interaction. 340,000 tested, 0.49% active. AID 651724, 2012. activity change, % (concentration not given with the values). CtBP / adenovirus E1A interaction (AlphaScreen). AlphaScreen GST-E1A/His-CtBP binding, 1536-well; hits give low values; in the data active = activity change below about -65%; inconclusive = mostly about -30% to -63%
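Steps: dispense buffer (Tris pH 8.0, NaCl 300 mM, TCEP 1 mM, BSA, Tween 20); add 5X protein mix (GST-E1A, His-CtBP, 125 nM each); pin 23 nL compound; 2 h at 37 °C, dark; add 5X beads (50 ug/mL); 1 h; read.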
RORg inh: qHTS for inhibitors of ROR gamma transcriptional activity; Nuclear receptor ROR-gamma (Mus musculus), P51450; Drosophila S2 Gal4-RORgamma UAS-luciferase reporter, 20 h; Potency, µM (top dose mostly 53.6 µM), for the others: top-dose activity change, negative = inhibition, actives largely listed as inhibitors; 310,000 tested, 5.4% active; note: potency is the fitted concentration of half-maximal effect; nearly all actives have a fitted effect of over 60% in size
Target sequence (P51450 whole entry, looked up, the tested form may be a part): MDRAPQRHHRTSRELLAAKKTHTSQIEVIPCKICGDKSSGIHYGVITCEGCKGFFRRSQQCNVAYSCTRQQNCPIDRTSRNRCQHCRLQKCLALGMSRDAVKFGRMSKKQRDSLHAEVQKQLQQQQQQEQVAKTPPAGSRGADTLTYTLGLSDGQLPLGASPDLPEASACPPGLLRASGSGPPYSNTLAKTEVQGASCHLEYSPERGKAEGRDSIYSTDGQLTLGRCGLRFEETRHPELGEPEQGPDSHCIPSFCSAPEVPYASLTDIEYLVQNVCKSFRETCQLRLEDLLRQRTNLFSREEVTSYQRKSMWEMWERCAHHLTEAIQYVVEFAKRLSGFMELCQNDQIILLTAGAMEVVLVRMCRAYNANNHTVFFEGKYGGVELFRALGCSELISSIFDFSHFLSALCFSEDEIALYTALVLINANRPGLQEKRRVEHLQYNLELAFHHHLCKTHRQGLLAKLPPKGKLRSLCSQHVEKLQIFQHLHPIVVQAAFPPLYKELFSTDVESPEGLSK
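Read-out: Photinus luciferase luminescence; inhibitors lower reporter signal. Insect Schneider cells with Gal4-ROR gamma fusion under metallothionein promoter, UAS reporter; 700 uM final copper sulfate induction, 20 hr, ambient temperature.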
* hit, by the source's call; ? = inconclusive; · = no result given; [ ] = dose if it differs, or a comment. A selection: hits, their analogues and other compounds. The true share with any hit is near 5.6%. Unless noted, calls come from the whole dose curve; as a rule, active = well fitted curve in the direction sought with a large enough effect; inconclusive = small, poorly fitted or top-dose-only effect, or another doubt; inactive = no such curve, though single readings can be large; an effect the other way counts as inactive or inconclusive. % is set by controls: 0 for no effect and ±100 for the full control effect.

SMILES	Gal4-VP16 FLuc	Six1-Eya2 blk	PKM2 act	CtBP-E1A blk	RORg inh
O=C(N/N=C(/CC(=O)c1cccs1)C(F)(F)F)c1ccc(O)cc1	?	-25	6%	-19	18µM*
CCCCn1c(N)c(N(CC(C)C)C(=O)CCCc2nc3ccccc3c(=O)[nH]2)c(=O)[nH]c1=O	·	4	·	-3	·
COc1ccc2nc(N3C(=O)CNC3=S)sc2c1	5.6µM*	-12	-44%	1	0.5µM*
COc1ccc(C(=O)NNC(=S)NC(=O)/C=C/c2cccs2)cc1	-4%	-1	-25%	3	?
CCN(CC)S(=O)(=O)c1ccc(Cl)c(NC(=O)CSc2nnc(-c3cccs3)o2)c1	-5%	-4	-6%	-3	3%
COc1ccccc1Cn1c(=S)[nH]c2cc(C(=O)NCC(OC)OC)ccc2c1=O	?	-1	·	1	-7%
CCc1cc2c(SCc3nc4sc(C(C)=O)c(C)c4c(=O)[nH]3)ncnc2s1	?	-9	3%	-5	10µM*
CCOC(=O)C1(Cc2ccc(Cl)cc2)CCN(CCCn2cccn2)CC1	-4%	-2	-1%	-5	-19%
O=c1c2ccccc2nc(COc2ccccc2)n1/N=C/c1cc([N+](=O)[O-])ccc1O	4µM*	-89*	6%	-5	5µM*
O=C(Nc1ccccc1N1CCCC1)c1ccc([N+](=O)[O-])o1	?	-10	-5%	-21	2µM*
c1cc2c(cc1-c1cnc3n1CCC3)OCCO2	?	-1	-1%	-1	?
CSc1cccc(NC(=O)c2cnn3ccccc23)c1	?	-6	-6%	-15	?
Cc1cc(OCC(=O)NNC(=S)NC(=O)c2ccc(Br)o2)ccc1Cl	-21%	-7	·	-7	7.9µM*
Cc1nc(-c2ccc(C(=O)Nc3ccccc3F)cc2)cs1	8.9µM*	19	-44%	0	8.9µM*
COC(=O)c1ccc(NC(=O)C[n+]2ccccc2)cc1	-3%	2	-3%	3	14%
CCN(CC)c1ccc(/C=N/NC(=O)CNC(=O)C2COc3ccccc3O2)c(O)c1 (stereo not drawn)	2.8µM*	-70*	2%	?	2.8µM*
CNc1nc2ccccc2n1/N=C/c1cccc(OC)c1OC	-22%	-10	-2%	-9	13µM*
COc1ccccc1NC(=S)N/N=C1\CC(C)(C)Oc2ccc(O)cc21	?	-21	-2%	-18	?
CC(C)(C)OC(=O)C[C@@H]1C/C=C\C[C@@H](CC(=O)N(CCO)Cc2ccccc2)C(=O)N2CCC[C@@H]2COC1=O	·	5	·	4	·
Cc1ncc(CO)c(/C=N/NC(=O)c2ccoc2C)c1O	·	-82*	·	-87*	·
Oc1ccc(COCc2ccccc2)c2cccnc12	?	-90*	2%	-98*	0.56µM*
CCOc1ccc(-c2cnc3n2CCCCC3)cc1	?	-1	2%[11.5 µM]	2	11µM*
O=C(Nc1nc2c(s1)CCCC2)c1ccc2ncsc2c1	?	-7	3%	-14	1.8µM*
Cc1cccc(/C=N/n2c(-c3ccco3)n[nH]c2=S)c1	-20%	-1	-12%	-1	?
COCCNC(=S)N/N=C(\C)c1cccc([N+](=O)[O-])c1	7.1µM*	-8	16%	-6	3.5µM*
SMILES	Gal4-VP16 FLuc	Six1-Eya2 blk	PKM2 act	CtBP-E1A blk	RORg inh
COc1ccc(C(=O)NC2CCCc3c2cnn3-c2ccccc2F)cc1OC (stereo not drawn)	2.5µM*	-2	·	0	?
COc1ccccc1/C=N/NC(=S)Nc1cccnc1	?	-5	2%	-1	0.71µM*
CC(=O)c1cccc(NC(=S)NNC(=O)c2ccco2)c1	1%	0	0%	·	-26%
O=C(Oc1ccc(Cl)c2cccnc12)N1CCOCC1	-3%	1	-2%	-1	-15%
CC1CN(S(=O)(=O)c2cc(C(=O)N(C)Cc3cccs3)ccc2Cl)CC(C)O1 (stereo not drawn)	·	7	·	-2	·
COC(=O)NNC(=S)Nc1cc(OC)ccc1OC	7%	1	-4%	13	?
Cc1noc(C)c1COc1ccccc1C(=O)NCCOc1ccccc1	·	-2	·	14	·
COc1ccc(NS(=O)(=O)c2ccc(F)c(F)c2F)cc1S(=O)(=O)N1CCOCC1	·	3	·	8	·
CN(C1=C(N2CCCCC2)C(=O)c2ccccc2C1=O)c1ccccc1	9%	-83*	-18%	-2	-25%
COc1cnc(-c2ccccc2)nc1Sc1ccccc1	0%	11	0%	-6	?
O=S(=O)(c1ccc(F)c(F)c1)N1CCN(S(=O)(=O)c2cccs2)CC1	5%	-1	12%	2	4%
CSCc1cc(N2CCCC2)nc(-c2ccccc2)n1	10%	23	-8%	13	?
COc1ccc(CCCO[C@@H](Cn2ccnc2)c2ccc(OC)cc2)cc1	32µM*	·	·	·	8.9µM*
O=Nc1c(O)n(Cc2ccc(Cl)cc2)c2ccccc12	11µM*	-4	7%	-5	?
COc1ccc(CO/N=C/c2c(C)[nH]c(=O)[nH]c2=O)cc1	-4%	1	25µM*	6	8%
COC(=O)c1ccc(C(=O)Nc2ccc3nc(-c4cccnc4)[nH]c3c2)cc1	-9%	0	-2%	2	30%
COC(=O)c1cc(N/C(N)=N/c2nc(C)cc(C)n2)cc(C(=O)OC)c1	·	35	·	-2	·
COc1ccccc1NC(=S)NCCc1c[nH]c2ccccc12	?	-23	-4%	-24	14µM*
S=C(NCc1ccncc1)Nc1ccc(Br)cc1Cl	-18%	-2	4%	5	-3%
O=S(=O)(Nc1nc2ccccc2s1)c1ccc(Cl)nc1	1%	4	-5%	4	?
CCSc1nc2ccccc2n1CC(N)=O	-15%	11	-2%	9	-34%
CN(C)Cc1csc(Nc2ccc(C(=O)c3ccccc3)cc2)n1	·	-9	·	-4	·
Cc1cc(C)cc(NC(=S)NCCc2ccc(S(N)(=O)=O)cc2)c1	?	4	3%	-1	10µM*
Cc1cc(Cl)c2oc(C(=O)N(C)Cc3ccon3)c(C)c2c1	?	5	3%	6	6%
COC(=O)C1=C(C)N(c2ccc(S(N)(=O)=O)cc2)C(=O)C1	-10%	11	0%	-4	-6%
Cc1nn(-c2ccccc2)c(Cl)c1C(=O)Nc1nnc(C2CCCC2)s1	?	0	-13%	-3	7.9µM*
N#CC(C#N)=NNc1ccc(S(=O)(=O)N2CCCCC2)cc1	22µM*	-18	18%	9	?
